Tests used:
Test in all cases: DAPPL (digital affinity profiling via proximity ligation, sequencing); 10 mM Tris-HCl pH 7.5, 50 mM NaCl, 1 mM DTT, 4% glycerol, room temperature, 30 min; GST-TFs on glutathione beads, 16-mer random dsDNA library, 0.1% formaldehyde crosslink after washing; high values mean tight binding
HSF1 = HSF1 (Homo sapiens, UniProt Q00613 1-529); details: protein: recombinant; tags: N-terminal GST; chain copies: 3; dsDNA, one strand shown
How it was run: (§1)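 Yeast served to express human transcription factors as GST fusions, which were then captured on glutathione beads and labelled with DNA barcodes. Pooled with a tag-only sample, they were incubated with 200 nmole of a 16-mer random double-stranded DNA library for 30 min at room temperature in Tris/NaCl/DTT/glycerol buffer, washed, crosslinked with 0.1% formaldehyde, ligated by proximity, amplified by PCR and sequenced. Dividing each hexamer's read frequency for a factor by its frequency for the tag-only sample gives the binding signal.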

SPIC = target: T1, SPIC (Homo sapiens, UniProt Q8N5J4 1-248); details: protein: recombinant; tags: N-terminal GST; dsDNA, one strand shown
T1 sequence: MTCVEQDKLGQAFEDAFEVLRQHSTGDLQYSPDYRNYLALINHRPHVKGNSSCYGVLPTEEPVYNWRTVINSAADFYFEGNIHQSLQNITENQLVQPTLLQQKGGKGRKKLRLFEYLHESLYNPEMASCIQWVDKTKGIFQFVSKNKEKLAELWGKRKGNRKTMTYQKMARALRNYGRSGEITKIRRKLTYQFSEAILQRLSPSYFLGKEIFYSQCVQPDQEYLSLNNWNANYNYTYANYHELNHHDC
How it was run: as §1

CRX = CRX (Homo sapiens, UniProt O43186 1-299); details: protein: recombinant; tags: N-terminal GST; dsDNA, one strand shown
CRX, sequence (O43186 whole entry): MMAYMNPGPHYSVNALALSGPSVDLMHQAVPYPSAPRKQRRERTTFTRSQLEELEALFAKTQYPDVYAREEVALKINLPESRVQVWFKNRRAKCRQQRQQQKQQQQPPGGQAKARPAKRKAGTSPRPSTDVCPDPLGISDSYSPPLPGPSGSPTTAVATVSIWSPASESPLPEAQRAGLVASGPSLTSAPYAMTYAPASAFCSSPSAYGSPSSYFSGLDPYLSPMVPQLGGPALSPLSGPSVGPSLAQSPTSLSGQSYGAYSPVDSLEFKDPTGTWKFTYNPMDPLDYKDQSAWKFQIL
How it was run: as §1

ELK1 = target: T2, ELK1 (Homo sapiens, UniProt P19419 1-428); details: protein: recombinant; tags: N-terminal GST; dsDNA, one strand shown
T2 sequence: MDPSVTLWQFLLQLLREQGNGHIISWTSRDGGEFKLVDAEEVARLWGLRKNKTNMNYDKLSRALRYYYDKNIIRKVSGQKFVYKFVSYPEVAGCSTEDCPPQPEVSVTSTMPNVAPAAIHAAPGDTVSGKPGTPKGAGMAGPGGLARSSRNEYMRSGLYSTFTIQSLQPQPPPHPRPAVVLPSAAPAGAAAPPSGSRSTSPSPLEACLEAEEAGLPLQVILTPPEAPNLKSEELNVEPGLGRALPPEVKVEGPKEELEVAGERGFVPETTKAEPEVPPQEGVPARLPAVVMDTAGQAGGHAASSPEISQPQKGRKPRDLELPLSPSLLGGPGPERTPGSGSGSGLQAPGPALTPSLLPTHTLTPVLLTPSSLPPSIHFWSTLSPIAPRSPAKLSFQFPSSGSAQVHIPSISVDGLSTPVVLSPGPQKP
How it was run: as §1

GABPA = target: T3, GABPA (Homo sapiens, UniProt Q06546 1-454); details: protein: recombinant; tags: N-terminal GST; dsDNA, one strand shown
T3 sequence: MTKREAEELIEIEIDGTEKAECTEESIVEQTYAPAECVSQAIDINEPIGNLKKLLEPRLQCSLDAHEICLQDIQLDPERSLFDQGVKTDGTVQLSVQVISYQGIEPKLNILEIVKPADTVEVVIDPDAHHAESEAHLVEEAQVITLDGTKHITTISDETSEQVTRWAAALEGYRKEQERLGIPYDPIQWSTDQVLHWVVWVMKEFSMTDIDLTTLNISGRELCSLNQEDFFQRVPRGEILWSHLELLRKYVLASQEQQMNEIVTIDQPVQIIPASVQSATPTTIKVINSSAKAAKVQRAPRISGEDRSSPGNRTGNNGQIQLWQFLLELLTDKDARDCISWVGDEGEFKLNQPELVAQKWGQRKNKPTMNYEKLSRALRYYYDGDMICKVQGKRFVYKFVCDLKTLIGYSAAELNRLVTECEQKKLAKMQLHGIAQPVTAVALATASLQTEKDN
How it was run: as §1

ELF1 = ELF1 (Homo sapiens, UniProt P32519 1-619); details: protein: recombinant; tags: N-terminal GST; dsDNA, one strand shown
ELF1, sequence (P32519 whole entry): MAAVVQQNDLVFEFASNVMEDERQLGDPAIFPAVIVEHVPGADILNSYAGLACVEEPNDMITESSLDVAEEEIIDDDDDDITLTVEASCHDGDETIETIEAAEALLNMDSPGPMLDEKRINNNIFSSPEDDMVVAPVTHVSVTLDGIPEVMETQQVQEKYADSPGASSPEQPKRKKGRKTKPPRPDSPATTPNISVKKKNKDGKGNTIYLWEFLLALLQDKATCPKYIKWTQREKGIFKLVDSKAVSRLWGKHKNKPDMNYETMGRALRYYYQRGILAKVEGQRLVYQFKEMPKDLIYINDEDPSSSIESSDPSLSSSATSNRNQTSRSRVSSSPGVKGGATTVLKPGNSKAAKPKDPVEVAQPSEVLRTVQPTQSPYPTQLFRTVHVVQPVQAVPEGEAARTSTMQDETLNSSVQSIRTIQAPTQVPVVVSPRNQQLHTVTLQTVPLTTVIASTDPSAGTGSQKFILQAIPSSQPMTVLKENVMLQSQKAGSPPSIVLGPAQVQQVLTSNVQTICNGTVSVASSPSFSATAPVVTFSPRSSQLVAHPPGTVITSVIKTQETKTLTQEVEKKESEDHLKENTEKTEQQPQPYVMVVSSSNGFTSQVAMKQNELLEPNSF
How it was run: as §1

ELK4 = target: T4, ELK4 (Homo sapiens, UniProt P28324-2 1-405); details: protein: recombinant; tags: N-terminal GST; dsDNA, one strand shown
T4 sequence: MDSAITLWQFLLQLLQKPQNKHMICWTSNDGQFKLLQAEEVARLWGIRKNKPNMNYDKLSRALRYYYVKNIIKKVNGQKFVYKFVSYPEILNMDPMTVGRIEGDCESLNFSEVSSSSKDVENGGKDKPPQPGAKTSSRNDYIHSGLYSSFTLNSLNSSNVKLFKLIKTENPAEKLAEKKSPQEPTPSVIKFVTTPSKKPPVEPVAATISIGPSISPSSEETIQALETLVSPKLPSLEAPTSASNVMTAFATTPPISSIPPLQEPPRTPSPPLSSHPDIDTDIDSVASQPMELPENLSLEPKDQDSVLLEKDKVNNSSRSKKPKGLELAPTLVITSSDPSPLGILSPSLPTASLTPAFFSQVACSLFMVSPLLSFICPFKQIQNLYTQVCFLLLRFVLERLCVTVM
How it was run: as §1

ETV1 = ETV1 (Homo sapiens, UniProt P50549 1-477); details: protein: recombinant; tags: N-terminal GST; dsDNA, one strand shown
ETV1, sequence (P50549 whole entry): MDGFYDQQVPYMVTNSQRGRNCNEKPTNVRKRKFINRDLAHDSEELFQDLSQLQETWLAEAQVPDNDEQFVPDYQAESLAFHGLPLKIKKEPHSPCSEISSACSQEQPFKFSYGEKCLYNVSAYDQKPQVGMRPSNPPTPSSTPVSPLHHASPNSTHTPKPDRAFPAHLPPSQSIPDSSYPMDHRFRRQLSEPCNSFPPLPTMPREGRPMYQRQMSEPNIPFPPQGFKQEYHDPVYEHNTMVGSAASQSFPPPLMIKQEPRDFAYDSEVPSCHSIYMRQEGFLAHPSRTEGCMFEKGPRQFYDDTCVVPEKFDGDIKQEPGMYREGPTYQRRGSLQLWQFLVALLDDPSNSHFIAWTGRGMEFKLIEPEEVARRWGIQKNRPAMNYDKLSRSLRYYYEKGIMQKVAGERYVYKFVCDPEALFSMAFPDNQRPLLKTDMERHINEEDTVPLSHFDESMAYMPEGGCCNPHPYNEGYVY
How it was run: as §1

ETV3L = target: T5, ETV3L (Homo sapiens, UniProt Q6ZN32 1-361); details: protein: recombinant; tags: N-terminal GST; dsDNA, one strand shown
T5 sequence: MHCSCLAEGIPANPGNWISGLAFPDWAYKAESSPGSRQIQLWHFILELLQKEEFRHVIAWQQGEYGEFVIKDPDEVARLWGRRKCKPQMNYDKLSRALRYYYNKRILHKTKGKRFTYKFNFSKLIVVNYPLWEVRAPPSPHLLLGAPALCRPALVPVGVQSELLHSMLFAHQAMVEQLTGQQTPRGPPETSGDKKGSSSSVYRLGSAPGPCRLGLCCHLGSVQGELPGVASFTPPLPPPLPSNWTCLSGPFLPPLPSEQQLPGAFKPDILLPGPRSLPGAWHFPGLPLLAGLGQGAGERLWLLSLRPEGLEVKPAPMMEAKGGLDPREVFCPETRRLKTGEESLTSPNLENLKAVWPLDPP
How it was run: as §1

SPDEF = target: T6, SPDEF (Homo sapiens, UniProt O95238 1-335); details: protein: recombinant; tags: N-terminal GST; dsDNA, one strand shown
T6 sequence: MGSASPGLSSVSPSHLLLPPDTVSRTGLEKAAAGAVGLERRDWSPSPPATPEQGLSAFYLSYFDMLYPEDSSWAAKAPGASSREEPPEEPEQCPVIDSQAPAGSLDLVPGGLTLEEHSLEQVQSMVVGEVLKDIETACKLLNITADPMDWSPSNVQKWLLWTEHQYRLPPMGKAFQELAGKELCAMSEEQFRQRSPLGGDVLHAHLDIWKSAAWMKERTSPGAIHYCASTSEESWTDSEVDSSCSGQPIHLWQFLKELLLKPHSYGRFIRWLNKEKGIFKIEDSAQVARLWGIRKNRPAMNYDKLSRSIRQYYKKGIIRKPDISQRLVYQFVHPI
How it was run: as §1

ETV3 = target: T7, ETV3 (Homo sapiens, UniProt P41162-2 1-143); details: protein: recombinant; tags: N-terminal GST; dsDNA, one strand shown
T7 sequence: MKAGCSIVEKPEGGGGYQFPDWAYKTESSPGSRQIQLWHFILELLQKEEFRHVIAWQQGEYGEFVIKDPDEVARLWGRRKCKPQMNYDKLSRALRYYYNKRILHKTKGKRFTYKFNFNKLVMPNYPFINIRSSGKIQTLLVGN
How it was run: as §1

ETV6 = ETV6 (Homo sapiens, UniProt P41212 1-452); details: protein: recombinant; tags: N-terminal GST; dsDNA, one strand shown
ETV6, sequence (P41212 whole entry): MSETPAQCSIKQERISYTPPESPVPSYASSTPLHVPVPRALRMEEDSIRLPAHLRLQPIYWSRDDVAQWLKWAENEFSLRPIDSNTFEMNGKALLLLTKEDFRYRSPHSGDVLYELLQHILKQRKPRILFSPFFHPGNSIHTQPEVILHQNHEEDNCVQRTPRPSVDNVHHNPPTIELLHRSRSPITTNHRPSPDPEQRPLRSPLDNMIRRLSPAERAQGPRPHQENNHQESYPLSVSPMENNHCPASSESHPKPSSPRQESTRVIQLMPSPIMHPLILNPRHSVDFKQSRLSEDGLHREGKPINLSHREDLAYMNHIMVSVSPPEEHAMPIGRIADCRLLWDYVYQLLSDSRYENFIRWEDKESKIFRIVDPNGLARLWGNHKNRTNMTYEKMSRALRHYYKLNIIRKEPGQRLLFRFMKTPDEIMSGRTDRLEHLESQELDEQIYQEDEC
How it was run: as §1

HSF1, sequence (Q00613 whole entry, the tested form may be a part): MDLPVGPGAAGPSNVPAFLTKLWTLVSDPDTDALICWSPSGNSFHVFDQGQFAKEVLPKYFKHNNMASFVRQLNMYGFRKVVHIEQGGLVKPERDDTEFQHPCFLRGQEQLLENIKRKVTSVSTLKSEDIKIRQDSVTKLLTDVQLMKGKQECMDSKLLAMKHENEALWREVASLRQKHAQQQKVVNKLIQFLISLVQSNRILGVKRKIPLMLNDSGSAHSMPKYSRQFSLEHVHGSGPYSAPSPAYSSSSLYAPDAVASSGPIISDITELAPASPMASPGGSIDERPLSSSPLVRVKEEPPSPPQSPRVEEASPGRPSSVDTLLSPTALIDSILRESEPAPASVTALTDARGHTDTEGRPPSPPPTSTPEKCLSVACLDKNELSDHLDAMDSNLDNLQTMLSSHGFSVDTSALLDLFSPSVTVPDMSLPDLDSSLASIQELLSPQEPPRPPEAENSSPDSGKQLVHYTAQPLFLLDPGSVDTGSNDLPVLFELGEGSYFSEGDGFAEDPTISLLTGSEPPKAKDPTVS

Sequence: TTGAGA
- binding signal (HSF1): 1.06 fold enrichment (6-mer frequency, TF over GST control)
- binding signal (SPIC): 1.02 fold enrichment (6-mer frequency, TF over GST control)
- binding signal (CRX): 1.02 fold enrichment (6-mer frequency, TF over GST control)

Sequence: GCGATC
- binding signal (ELK1): 1.08 fold enrichment (6-mer frequency, TF over GST control)
- binding signal (GABPA): 1.01 fold enrichment (6-mer frequency, TF over GST control)
- binding signal (ELF1): 1.06 fold enrichment (6-mer frequency, TF over GST control)
- binding signal (HSF1): 1.02 fold enrichment (6-mer frequency, TF over GST control)
- binding signal (ELK4): 1.13 fold enrichment (6-mer frequency, TF over GST control)
- binding signal (CRX): 1.03 fold enrichment (6-mer frequency, TF over GST control)
- binding signal (ETV1): 1.03 fold enrichment (6-mer frequency, TF over GST control)
- binding signal (ETV3L): 1.03 fold enrichment (6-mer frequency, TF over GST control)
- binding signal (SPDEF): 1.04 fold enrichment (6-mer frequency, TF over GST control)
- binding signal (ETV3): 1 fold enrichment (6-mer frequency, TF over GST control)
- binding signal (ETV6): 1 fold enrichment (6-mer frequency, TF over GST control)

— paper PMC7862700, “An all-to-all approach to the identification of sequence-specific readers for epigenetic DNA modifications on cytosine”
